Hit rate of the full screen: of about 310,000 compounds, about 14,000 (4.5%) showed an effect of 50% or more. The effect is printed as a negative number. The sample holds strong results, similar compounds and a random draw of the others, so the mix is not that of the screen.
The compounds below were run against human ether-à-go-go-related gene (hERG) potassium channel (human, UniProt Q12809) (assay: primary screen, population patch clamp on CHO cells stably expressing hERG; higher = less effect of the substance).
human ether-à-go-go-related gene (hERG) potassium channel, sequence (Q12809 whole entry, looked up): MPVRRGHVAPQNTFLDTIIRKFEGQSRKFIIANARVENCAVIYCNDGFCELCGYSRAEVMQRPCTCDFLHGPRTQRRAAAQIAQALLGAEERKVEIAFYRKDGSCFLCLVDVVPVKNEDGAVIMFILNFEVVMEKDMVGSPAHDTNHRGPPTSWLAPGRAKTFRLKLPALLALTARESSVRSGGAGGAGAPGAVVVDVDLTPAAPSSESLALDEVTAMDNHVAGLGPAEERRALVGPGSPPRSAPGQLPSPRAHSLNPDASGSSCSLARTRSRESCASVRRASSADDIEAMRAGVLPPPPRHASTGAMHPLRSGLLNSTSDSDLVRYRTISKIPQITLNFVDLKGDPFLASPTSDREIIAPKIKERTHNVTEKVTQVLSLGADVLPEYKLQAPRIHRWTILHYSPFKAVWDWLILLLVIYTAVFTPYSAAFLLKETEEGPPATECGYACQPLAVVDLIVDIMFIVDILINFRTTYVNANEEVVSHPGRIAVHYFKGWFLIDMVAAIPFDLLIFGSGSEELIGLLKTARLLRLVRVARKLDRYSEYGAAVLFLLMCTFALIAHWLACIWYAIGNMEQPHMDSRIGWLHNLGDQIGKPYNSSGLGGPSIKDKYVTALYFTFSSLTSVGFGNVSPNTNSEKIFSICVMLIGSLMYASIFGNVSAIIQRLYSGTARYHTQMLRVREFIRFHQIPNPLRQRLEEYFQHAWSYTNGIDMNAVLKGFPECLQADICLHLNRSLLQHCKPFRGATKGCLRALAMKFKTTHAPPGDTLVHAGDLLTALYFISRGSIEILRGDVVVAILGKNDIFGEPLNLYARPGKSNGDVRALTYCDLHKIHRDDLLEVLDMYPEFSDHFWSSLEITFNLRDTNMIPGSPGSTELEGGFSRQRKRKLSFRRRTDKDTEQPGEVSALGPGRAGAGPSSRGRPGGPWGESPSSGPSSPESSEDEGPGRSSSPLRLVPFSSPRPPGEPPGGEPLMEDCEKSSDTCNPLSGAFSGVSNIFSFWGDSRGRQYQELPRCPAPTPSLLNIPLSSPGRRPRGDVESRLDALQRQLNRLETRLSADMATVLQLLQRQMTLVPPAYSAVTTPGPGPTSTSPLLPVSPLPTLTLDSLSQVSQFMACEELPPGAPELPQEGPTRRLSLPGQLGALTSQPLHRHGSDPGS
For `Cl.Clc1c(OCCCn2ccnc2)ccc2ccccc12`, the “hERG current change (%, negative = inhibition) at 10uM” value was -31.9%. With `O=C(C1=C[C@H](c2ccccc2)C[C@H](OCc2ccc(CO)cc2)O1)N1CCN(Cc2ccc3c(c2)OCO3)CC1` the “hERG current change (%, negative = inhibition) at 10uM” value was -39.5%. With `CCCCCCCC(=O)NNC(=O)c1ccc([N+](=O)[O-])cc1` the “hERG current change (%, negative = inhibition) at 10uM” value was -20.6%. `COc1ccc(CNc2ncc(-c3ccc(Cl)cc3)n2C)c(OC)c1OC.O=C(O)C(=O)O` was tested, and the “hERG current change (%, negative = inhibition) at 10uM” value was -47%. For `Cc1cc(C)nc(SCc2nnc(SCC(=O)Nc3nccs3)n2Cc2ccco2)n1`, the “hERG current change (%, negative = inhibition) at 10uM” value was -25%. For `CCOC(=O)N1CCN(C(=O)/C(=C\c2ccc(SC)cc2)NC(=O)c2ccccc2)CC1`, the “hERG current change (%, negative = inhibition) at 10uM” value was -78.5%. For `Cc1occc1-c1nnc(SCC(=O)NCc2cccs2)n1-c1ccc(F)cc1`, the “hERG current change (%, negative = inhibition) at 10uM” value was -60.2%. For `CC(C)N(Cc1ccc(F)cc1)C(=O)c1cc2ccccc2oc1=O`, the “hERG current change (%, negative = inhibition) at 10uM” value was 19.5%. In the case of `Cl.NCCNc1ccc([N+](=O)[O-])cc1`, the “hERG current change (%, negative = inhibition) at 10uM” value is reported as -6.16%. In the case of `COc1cc(C)cc(CN2CC=C(c3ccccc3)CC2)c1O`, the “hERG current change (%, negative = inhibition) at 10uM” value is reported as -51.4%. For `COc1ccc2nc3oc(C(=O)NC4CCN(Cc5ccccc5)CC4)cc3cc2c1`, the “hERG current change (%, negative = inhibition) at 10uM” value was -67.1%. For `Cl.NS(=O)(=O)c1ccc(CCNCc2cccs2)cc1`, the “hERG current change (%, negative = inhibition) at 10uM” value was 4.04%. In the case of `CSCC[C@H](NC(=O)N1CCn2c1nc1ccccc12)C(=O)NCc1ccc(C)cc1`, the “hERG current change (%, negative = inhibition) at 10uM” value is reported as -13.3%. For `COc1ccc(-c2nc3ccc(C(=O)NCCCN4CCOCC4)cc3nc2-c2ccc(OC)cc2)cc1`, the “hERG current change (%, negative = inhibition) at 10uM” value was 9.44%. With `O=C(NC1CC2CCCC(C1)N2Cc1cccs1)c1ccc([N+](=O)[O-])cc1` (stereo not shown) the “hERG current change (%, negative = inhibition) at 10uM” value was -84.3%. With `CCOc1ccc(-c2cc(C(=O)NCCCn3ccnc3)c3ccccc3n2)cc1` the “hERG current change (%, negative = inhibition) at 10uM” value was -16%. With `COc1ccc(N(C)S(=O)(=O)c2cccc(C(=O)NC3CCCCC3C)c2)cc1` (stereo not shown) the “hERG current change (%, negative = inhibition) at 10uM” value was -6.33%. For `COC(=O)COc1ccc(/C=C2/NC(=O)N(CC(=O)OC)C2=O)cc1`, the “hERG current change (%, negative = inhibition) at 10uM” value was 12.3%. For `COc1cccc(-c2nnc(SCC3CNC(=O)O3)n2-c2ccc(Cl)cc2)c1` (stereo not shown), the “hERG current change (%, negative = inhibition) at 10uM” value was 8.33%. `CCOC(=O)c1cc(-c2ccccc2)sc1N` was tested, and the “hERG current change (%, negative = inhibition) at 10uM” value was 0.819%. For `Cc1ccc2cc(CN(CC3CCCO3)C(=O)NC3CCCCC3)c(=O)[nH]c2c1C` (stereo not shown), the “hERG current change (%, negative = inhibition) at 10uM” value was -55.4%. In the case of `O=C(C1CC1)N1CCc2cc(S(=O)(=O)NCC3COc4ccccc4O3)ccc21` (stereo not shown), the “hERG current change (%, negative = inhibition) at 10uM” value is reported as 6.27%. `Cc1nc(SCCOc2ccccc2F)[nH]c(=O)c1Cc1ccccc1` was tested, and the “hERG current change (%, negative = inhibition) at 10uM” value was 46.9%. In the case of `O=C(Nc1cccc(-c2cscn2)c1)C1CCN(Cc2ccc(CO)o2)CC1`, the “hERG current change (%, negative = inhibition) at 10uM” value is reported as -3.02%. For `COC(=O)CSc1nnc(CSc2nc(C)cc(C)n2)n1Cc1ccco1`, the “hERG current change (%, negative = inhibition) at 10uM” value was 7.23%. For `O=C(CN1CCC2(CC1)OCCO2)c1ccc2cc[nH]c2c1`, the “hERG current change (%, negative = inhibition) at 10uM” value was -15.2%. For `O=c1nc(-c2ccccc2)c2ccccc2[nH]1`, the “hERG current change (%, negative = inhibition) at 10uM” value was -1.29%. With `Cl.NCCc1ccc(OCc2ccccc2)c(OCc2ccccc2)c1` the “hERG current change (%, negative = inhibition) at 10uM” value was -22.1%. With `COc1ccc(CNC(=O)C2(CC3CC(c4ccccc4)=NO3)CCN(C(=O)CCCCCBr)CC2)cc1` (stereo not shown) the “hERG current change (%, negative = inhibition) at 10uM” value was -76.9%. In the case of `COc1cccc(C(=O)Nc2ccc(NC(=O)Cc3ccccc3)cc2)c1`, the “hERG current change (%, negative = inhibition) at 10uM” value is reported as -24.1%. For `CNC(=O)CSc1nnnn1-c1ccc(C)cc1C`, the “hERG current change (%, negative = inhibition) at 10uM” value was 7.63%. `O=C(NCc1ccccc1)C1(CC2CC(c3ccccc3)=NO2)CCNCC1` (stereo not shown) was tested, and the “hERG current change (%, negative = inhibition) at 10uM” value was -7.21%. In the case of `O=C(CCN1C(=O)S/C(=C\c2cccs2)C1=O)Nc1nccs1`, the “hERG current change (%, negative = inhibition) at 10uM” value is reported as 9.41%. In the case of `N#CC(c1ccc(Cl)nn1)c1c(F)cccc1Cl` (stereo not shown), the “hERG current change (%, negative = inhibition) at 10uM” value is reported as 9.59%. `O=C(NCC1CCCO1)c1ccc(Oc2ccc([N+](=O)[O-])cc2Cl)cc1` (stereo not shown) was tested, and the “hERG current change (%, negative = inhibition) at 10uM” value was -41.6%. For `Cc1cc(C)nc(NC(=O)c2ccc(C)c(C)c2)n1`, the “hERG current change (%, negative = inhibition) at 10uM” value was 18%. `Cc1nc(N2CCN(C(=O)CCC(=O)O)CC2)c2c(C)c(C)sc2n1` was tested, and the “hERG current change (%, negative = inhibition) at 10uM” value was -1.2%. `O=C(NCc1ccco1)/C(=C/c1ccc(Cl)cc1)NC(=O)c1ccco1` was tested, and the “hERG current change (%, negative = inhibition) at 10uM” value was -14%. With `Cc1ccc2nc(NC(=O)CSc3nc(=O)n(CCCN(C)C)c4c3CCC4)sc2c1` the “hERG current change (%, negative = inhibition) at 10uM” value was -50.2%. With `C[C@H]1CCC(=O)N(CCSc2ccc(Br)cc2)CC1` the “hERG current change (%, negative = inhibition) at 10uM” value was -23.8%. With `Cc1cccc(C(C(=O)NC2CCCCC2)N(C(=O)c2csnn2)C2CC2)c1` (stereo not shown) the “hERG current change (%, negative = inhibition) at 10uM” value was 7.99%. In the case of `CCOC(=O)C1=C(C)NC(C)=C(C(=O)OCC)C1C(=O)OCC(=O)N1CCc2ccccc21`, the “hERG current change (%, negative = inhibition) at 10uM” value is reported as -1.82%. `O=C(CCNC(=O)C1CCN(S(=O)(=O)c2ccc(F)cc2)CC1)Nc1nccs1` was tested, and the “hERG current change (%, negative = inhibition) at 10uM” value was 15.5%.

Source: article PMC4336329 (PLoS ONE, 2015)
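Further: peak tail current of the secondary pulse compared with the same well before compound.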
